About 7,900 targets were measured; listed, in parts, are those with a hit and a random draw of the rest. About 0.6% of all pairs of compound and target were hits.
What follows are targets tested with C[C@H](C1=CC=C(C=C1)C(=O)NC2=C3C=CNC3=NC=C2)N (assay: log2 fold change, soluble protein after heating vs DMSO (PISA); higher = thermal stabilisation; K562 cells, 10 uM, 30 min; active = over 0.2 and 3.5 SD of the protein, either way, in both replicates (recomputed)).
Summary of the method: (§1)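 For each measurement, 10 μM compound was applied for 30 min to K562 cells at 2×10^6 cells/mL. Aliquots were heated for 3 min across 48°C-58°C, pooled, and extracted in PBS with 0.5% NP-40 at 4°C; the supernatant after 21,000xg for 90 min was soluble protein. This was quantified by TMTpro 16plex LC-MS/MS with channel sums equalised, and thermal stability was reported relative to control samples from duplicates, on a log2 fold-change scale.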

Chain of UniProt Q5VWP2 (Q5VWP2 whole entry, looked up): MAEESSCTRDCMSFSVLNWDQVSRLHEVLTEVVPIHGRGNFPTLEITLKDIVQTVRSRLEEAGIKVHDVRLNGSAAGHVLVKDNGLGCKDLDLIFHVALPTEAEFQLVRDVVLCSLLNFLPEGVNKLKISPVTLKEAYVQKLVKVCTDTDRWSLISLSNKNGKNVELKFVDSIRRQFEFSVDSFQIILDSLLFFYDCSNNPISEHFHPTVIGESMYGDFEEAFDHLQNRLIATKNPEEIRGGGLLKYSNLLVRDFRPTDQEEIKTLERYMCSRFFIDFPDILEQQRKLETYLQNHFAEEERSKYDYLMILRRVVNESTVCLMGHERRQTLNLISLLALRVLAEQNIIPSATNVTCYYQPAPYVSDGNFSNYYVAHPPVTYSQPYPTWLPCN
Chain of UniProt Q6ZRS2 (Q6ZRS2 whole entry, looked up): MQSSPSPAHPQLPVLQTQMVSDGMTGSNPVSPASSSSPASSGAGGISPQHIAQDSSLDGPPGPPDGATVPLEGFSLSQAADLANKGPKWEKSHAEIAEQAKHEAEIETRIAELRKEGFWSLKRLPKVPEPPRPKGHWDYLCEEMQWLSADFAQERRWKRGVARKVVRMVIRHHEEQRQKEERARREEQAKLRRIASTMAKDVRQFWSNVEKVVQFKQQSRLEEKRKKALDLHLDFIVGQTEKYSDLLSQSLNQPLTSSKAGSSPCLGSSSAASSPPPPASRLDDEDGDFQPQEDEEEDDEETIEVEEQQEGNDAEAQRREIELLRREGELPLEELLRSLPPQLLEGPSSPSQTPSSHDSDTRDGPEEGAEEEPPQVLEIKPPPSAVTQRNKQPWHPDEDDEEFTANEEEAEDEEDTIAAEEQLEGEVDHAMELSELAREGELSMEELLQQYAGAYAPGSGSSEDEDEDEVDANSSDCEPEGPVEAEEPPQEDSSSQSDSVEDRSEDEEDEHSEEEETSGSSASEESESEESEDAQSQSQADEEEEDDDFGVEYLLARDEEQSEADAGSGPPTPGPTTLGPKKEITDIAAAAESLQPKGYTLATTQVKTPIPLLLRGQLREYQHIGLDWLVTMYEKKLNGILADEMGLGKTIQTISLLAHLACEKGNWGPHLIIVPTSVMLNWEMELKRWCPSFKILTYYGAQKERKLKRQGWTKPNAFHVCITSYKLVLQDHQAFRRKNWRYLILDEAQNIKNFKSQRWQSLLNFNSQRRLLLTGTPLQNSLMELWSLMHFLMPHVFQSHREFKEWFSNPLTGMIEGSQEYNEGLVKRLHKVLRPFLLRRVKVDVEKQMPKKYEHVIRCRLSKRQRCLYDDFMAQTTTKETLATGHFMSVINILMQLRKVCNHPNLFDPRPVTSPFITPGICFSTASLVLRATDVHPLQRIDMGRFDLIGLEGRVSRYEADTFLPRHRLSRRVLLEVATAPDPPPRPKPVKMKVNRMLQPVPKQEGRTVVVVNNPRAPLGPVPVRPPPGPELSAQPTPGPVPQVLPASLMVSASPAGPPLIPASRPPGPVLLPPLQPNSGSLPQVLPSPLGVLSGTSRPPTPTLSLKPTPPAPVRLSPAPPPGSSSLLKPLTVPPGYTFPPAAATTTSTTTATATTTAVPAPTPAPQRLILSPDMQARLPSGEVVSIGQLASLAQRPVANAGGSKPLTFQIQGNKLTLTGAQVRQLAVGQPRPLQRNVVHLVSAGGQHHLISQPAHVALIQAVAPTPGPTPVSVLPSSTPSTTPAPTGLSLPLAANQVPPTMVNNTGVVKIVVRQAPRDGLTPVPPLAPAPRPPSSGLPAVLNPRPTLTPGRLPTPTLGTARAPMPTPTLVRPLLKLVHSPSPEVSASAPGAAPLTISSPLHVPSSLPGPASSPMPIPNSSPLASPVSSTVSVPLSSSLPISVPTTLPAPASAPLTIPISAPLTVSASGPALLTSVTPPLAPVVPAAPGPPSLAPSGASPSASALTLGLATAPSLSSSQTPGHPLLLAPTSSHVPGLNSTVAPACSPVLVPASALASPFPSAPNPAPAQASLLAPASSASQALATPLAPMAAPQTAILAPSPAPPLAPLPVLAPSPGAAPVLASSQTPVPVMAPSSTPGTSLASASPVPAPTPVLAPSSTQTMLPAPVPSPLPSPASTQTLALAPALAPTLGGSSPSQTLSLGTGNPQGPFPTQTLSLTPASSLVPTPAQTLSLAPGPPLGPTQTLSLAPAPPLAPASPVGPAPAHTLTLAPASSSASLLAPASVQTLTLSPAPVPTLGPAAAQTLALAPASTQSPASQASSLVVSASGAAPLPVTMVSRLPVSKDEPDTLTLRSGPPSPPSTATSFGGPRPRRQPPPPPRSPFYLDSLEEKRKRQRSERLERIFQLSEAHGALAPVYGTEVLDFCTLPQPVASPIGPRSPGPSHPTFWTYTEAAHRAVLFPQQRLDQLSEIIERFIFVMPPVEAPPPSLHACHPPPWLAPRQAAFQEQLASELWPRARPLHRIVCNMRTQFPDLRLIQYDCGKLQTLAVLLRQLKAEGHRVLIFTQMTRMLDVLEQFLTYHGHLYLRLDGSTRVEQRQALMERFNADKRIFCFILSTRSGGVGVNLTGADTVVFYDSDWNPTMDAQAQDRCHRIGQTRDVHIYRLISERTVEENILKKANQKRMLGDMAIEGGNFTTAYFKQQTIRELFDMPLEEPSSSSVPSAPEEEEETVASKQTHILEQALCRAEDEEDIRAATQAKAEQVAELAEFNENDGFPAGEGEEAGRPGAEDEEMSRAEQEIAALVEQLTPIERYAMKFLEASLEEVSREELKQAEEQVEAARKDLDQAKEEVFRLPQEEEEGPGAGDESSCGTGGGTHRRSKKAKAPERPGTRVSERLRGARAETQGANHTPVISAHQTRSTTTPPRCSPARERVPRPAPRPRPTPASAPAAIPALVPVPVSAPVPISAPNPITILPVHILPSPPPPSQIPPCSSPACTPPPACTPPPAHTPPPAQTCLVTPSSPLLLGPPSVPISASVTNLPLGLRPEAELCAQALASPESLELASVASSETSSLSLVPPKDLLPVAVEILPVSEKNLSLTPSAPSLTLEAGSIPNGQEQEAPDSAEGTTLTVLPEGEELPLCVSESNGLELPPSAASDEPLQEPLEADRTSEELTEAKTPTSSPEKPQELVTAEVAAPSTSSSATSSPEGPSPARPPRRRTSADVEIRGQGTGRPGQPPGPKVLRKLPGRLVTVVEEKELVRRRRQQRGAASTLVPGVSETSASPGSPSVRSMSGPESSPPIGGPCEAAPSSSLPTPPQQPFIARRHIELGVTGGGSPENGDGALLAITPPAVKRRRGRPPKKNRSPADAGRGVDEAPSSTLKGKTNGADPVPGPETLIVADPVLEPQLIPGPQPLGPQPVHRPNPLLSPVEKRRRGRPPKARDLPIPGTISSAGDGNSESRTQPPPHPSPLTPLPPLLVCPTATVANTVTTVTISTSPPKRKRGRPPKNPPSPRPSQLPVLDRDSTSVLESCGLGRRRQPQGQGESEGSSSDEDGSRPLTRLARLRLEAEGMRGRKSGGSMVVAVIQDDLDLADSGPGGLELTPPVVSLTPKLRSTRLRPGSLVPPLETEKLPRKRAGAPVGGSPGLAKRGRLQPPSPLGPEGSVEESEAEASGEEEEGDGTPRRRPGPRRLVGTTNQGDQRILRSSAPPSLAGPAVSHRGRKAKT
Chain of UniProt O60749 (O60749 whole entry, looked up): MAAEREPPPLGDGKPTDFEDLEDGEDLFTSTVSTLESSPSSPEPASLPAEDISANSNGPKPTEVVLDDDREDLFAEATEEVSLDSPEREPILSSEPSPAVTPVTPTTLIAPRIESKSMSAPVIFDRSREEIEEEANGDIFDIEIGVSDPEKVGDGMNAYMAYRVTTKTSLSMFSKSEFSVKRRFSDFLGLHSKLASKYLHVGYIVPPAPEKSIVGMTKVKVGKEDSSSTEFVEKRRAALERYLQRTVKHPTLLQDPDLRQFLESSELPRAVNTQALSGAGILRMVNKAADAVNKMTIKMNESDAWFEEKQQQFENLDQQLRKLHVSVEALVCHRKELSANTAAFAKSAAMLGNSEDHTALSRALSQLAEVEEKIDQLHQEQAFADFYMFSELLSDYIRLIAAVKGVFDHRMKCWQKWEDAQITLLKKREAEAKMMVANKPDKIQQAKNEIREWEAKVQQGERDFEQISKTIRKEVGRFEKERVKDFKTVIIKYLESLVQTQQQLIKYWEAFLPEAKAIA
Chain of UniProt Q9H5L6 (Q9H5L6 whole entry, looked up): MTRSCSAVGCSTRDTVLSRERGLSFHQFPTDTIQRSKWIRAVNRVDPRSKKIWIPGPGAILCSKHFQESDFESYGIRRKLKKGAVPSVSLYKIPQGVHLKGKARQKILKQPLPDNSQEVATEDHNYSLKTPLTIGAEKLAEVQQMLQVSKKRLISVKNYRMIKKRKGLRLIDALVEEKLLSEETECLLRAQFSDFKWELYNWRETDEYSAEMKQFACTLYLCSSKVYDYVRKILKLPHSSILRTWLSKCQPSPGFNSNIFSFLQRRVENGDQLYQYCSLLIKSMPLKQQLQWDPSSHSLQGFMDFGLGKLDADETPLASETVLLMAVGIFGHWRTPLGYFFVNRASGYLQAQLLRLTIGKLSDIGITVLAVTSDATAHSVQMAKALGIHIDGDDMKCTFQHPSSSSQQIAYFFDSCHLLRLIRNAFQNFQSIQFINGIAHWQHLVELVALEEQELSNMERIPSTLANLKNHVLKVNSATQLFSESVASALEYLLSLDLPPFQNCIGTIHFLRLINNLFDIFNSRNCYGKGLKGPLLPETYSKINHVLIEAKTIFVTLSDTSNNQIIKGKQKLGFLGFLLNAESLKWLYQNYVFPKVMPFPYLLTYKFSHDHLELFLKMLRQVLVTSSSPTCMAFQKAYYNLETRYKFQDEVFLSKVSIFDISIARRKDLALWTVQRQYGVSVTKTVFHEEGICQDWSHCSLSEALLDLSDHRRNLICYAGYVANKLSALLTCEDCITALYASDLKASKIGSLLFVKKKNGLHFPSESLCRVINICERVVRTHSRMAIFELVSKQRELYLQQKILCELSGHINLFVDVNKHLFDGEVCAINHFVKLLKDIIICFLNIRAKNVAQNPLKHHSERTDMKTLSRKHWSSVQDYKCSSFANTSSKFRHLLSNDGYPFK
Chain of UniProt Q8N5G0 (Q8N5G0 whole entry, looked up): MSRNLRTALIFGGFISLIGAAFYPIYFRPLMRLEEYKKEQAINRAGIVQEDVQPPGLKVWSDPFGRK

log2 fold change, inactive:
TACC2 (UniProt O95359) -0.013
TK1 (UniProt K7ERV3) 0.182
TAF6L (UniProt Q9Y6J9) 0.058

These targets were tested with C[C@H](Nc1ncnc2nc[nH]c12)c1cc2cccc(Cl)c2c(=O)n1-c1ccccc1 [duvelisib] in the same assay as above.
Summary of the method: as §1

log2 fold change, inactive:
SLC35B1 isoform 2 (UniProt P78383) 0.171
SNX2 isoform 2 (UniProt O60749) 0.015
SMPD4 isoform 2 (UniProt Q9NXE4) 0.069
TC2N (UniProt Q8N9U0) 0.256
SLC8B1 (UniProt Q6J4K2) 0.196
SNRK (UniProt Q9NRH2) -0.162
SSB (UniProt E7ERC4) 0.399
SLC9A6 isoform 3 (UniProt Q92581) -0.001
SRCAP (UniProt Q6ZRS2) 0.039
TENT5C (UniProt Q5VWP2) 0.111
THAP9 (UniProt Q9H5L6) 0.168
TBP (UniProt P20226) -0.135
SREBF1 isoform 4 (UniProt P36956) -0.083
SMARCB1 (UniProt Q12824) 0.241
SYK (UniProt P43405) 0.13
TIMM10B (UniProt Q9Y5J6) 0.308
SLC35F6 (UniProt Q8N357) -0.049
TEX30 (UniProt Q5JUR7) 0.031
TM7SF2 (UniProt O76062) -0.075
SMIM20 isoform 2 (UniProt Q8N5G0) 0.086

Source: the supplement of paper PMC10849652
